An excerpt weighted towards active compounds, which were near 0.54% of everything screened.
Vif-A3F inh = blocks the Vif interaction with APOBEC3F; HeLa A3F-eYFP + Vif (tagged APOBEC3F with the HIV-1 protein that degrades it), YFP fluorescence increase; Potency, µM (titrated, usually from 46.1 µM), without a hit: at the highest dose activity, negative = active; 390,000 tested, 0.2% active; AID 602313; note: potency is the fitted concentration of half-maximal effect; % of control where 0% means no effect; nearly all actives have a fitted effect of over 65% in size
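HeLa cells stably expressing A3F-eYFP plus Vif, plated and incubated overnight at 37 deg C, then exposed to compounds overnight at 37 deg C. Blocked degradation read as raised yellow fluorescence (Ex 488/Em 500-530).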
Vif-A3G inh = blocks the Vif interaction with human APOBEC3G; Q9HC16; 410,000 tested, 0.076% active; AID 602310; HeLa A3G-eYFP + Vif (tagged APOBEC3G with the HIV-1 protein that degrades it), YFP fluorescence, overnight; Potency, µM (top dose mostly 46.1 µM), for inactives: at the top dose activity, negative = active, most hits filed as inhibitors; note: potency is the fitted concentration of half-maximal effect; % is set by controls: 0 for no effect and ±100 for the full control effect; nearly all actives have a fitted effect of over 60% in size
Target sequence (Q9HC16 whole entry, looked up): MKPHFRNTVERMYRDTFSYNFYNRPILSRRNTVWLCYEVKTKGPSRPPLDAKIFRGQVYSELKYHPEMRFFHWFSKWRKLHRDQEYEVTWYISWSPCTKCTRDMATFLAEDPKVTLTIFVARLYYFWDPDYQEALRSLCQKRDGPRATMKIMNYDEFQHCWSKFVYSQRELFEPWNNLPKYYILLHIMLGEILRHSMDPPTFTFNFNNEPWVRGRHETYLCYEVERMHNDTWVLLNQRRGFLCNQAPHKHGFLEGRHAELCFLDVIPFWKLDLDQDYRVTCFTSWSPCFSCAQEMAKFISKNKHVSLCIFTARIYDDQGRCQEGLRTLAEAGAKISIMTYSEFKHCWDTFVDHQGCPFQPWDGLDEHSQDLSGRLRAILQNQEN
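HeLa cells stably expressing Vif and C-terminally eYFP-tagged A3G, seeded overnight at 37 deg C, then exposed to compound by pintool overnight at 37 deg C. Rise in yellow fluorescence (Ex 488/Em 500-530, Acumen) marks blocked Vif-driven A3G degradation.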
TRPML1 inh = human mucolipin-1 channel inhibition. AID 624415. TRPML1-inducible cells, Ca2+ dye fluorescence, FDSS; active compounds read low; inhibition of EC80 agonist-evoked calcium signal. Q9GZU1. 390,000 tested, 0.02% active. activity change, negative = inhibition, % (test concentration not listed); in the data active = activity change below about -50%; inconclusive = between about -30% and that limit;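 note: stimulus is agonist 54-4 at its EC80 concentration; % is set by controls: 0 for no effect and ±100 for the full control effect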
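Calcium fluorescence in TRPML1-DL cells induced overnight with Tet: a 110 s read after compound pin addition, then a 110 s antagonist read after challenge with 54-4 at 4 uM final (EC80).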
AT treatment = potential ataxia-telangiectasia treatments restoring KAP-1 phosphorylation; F2112 A-T fibroblasts, KAP-1 phosphorylation AlphaLISA; neocarzinostatin DNA damage 30 min before lysis; Potency, µM (titrated, usually from 57.5 µM), for the others: top-dose activation, hits mostly activators; 320,000 tested, 0.19% active; note: potency is the fitted concentration of half-maximal effect; % of control where 0% means no effect; nearly all actives have a fitted effect of over 45% in size
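hTERT-immortalized A-T patient fibroblasts (F2112), 500 cells/well in OPTI-MEM, 1% FBS, got compounds for 60 min, then NCS for 30 min at 37C. Lysates were then assayed for phospho-KAP-1 by AlphaLISA (anti-pKAP1 donor, anti-KAP1 acceptor beads), 6 hr at 25C.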
TRPML1 ag = human mucolipin-1 channel agonism | Q9GZU1 | TRPML1-expressing cells, Ca2+ dye fluorescence, FDSS | activation, % (concentration not given with the values) | 410,000 tested, 0.12% active | AID 624414; in the data active = activation above about 50%; inconclusive = mostly about 30% to 49%; note: 0% is about no effect
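Agonist activity was taken from a 110 s kinetic Ca2+ dye read on the FDSS after pinning compounds onto TRPML1-DL cells. The cells were seeded at 1,500/well with Tet inducer, incubated about 16 h, then dye-loaded at room temperature.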
* marks the source's active call; other numbers are inactive results; ? = inconclusive; . = not tested or not shown. Unless noted, calls come from the whole dose curve; as a rule, active = well fitted curve in the direction sought with a large enough effect; inconclusive = small, poorly fitted or top-dose-only effect, or another doubt; inactive = no such curve, though single readings can be large; an effect the other way counts as inactive or inconclusive.

SMILES | Vif-A3F inh | Vif-A3G inh | TRPML1 inh | AT treatment | TRPML1 ag
CCC(=O)NC(=S)Nc1cccc(Cl)c1N1CCCCC1 | -24% | -7% | 5 | 35µM* | 0
O=C(Nc1ccc(Cl)cc1Cl)[C@@H]1CC=C[C@@H]2CCN(C3CC3)C(=O)[C@@H]21 | . | -7% | . | . | 0
O=C(O)c1sccc1Oc1ccc(NS(=O)(=O)c2cccc(F)c2)cc1 | -9% | -2% | -17 | 45µM* | 1
CCC(=O)Nc1cccc(C2=NN(c3ccccc3)C(c3ccc(OC)cc3)C2)c1 (configuration not stated) | -4% | -9% | -1 | 22µM* | 0
CCc1nnc(SCc2cc(C)ccc2C)c2cc3sc(C)cc3n12 | 0% | 4% | 13 | . | -1
CCN(CC)C(=O)Cn1c(C)c(/C=C/c2cc[n+](C)cc2)c2ccccc21 | ? | 7.9µM* | ? | -4% | 4
Cc1cc2ccccc2nc1-c1ccccc1F | 1% | 0% | 11 | . | 1
COc1ccc(C(=O)Nc2cc3c4c(c2)CC(=O)N4CCC3)c(OC)c1 | 4% | -3% | 1 | 7% | 0
CCOC(=O)C1C(=O)C=C(/C=C/c2ccc(N(C)C)cc2)CC1c1ccccc1 (configuration not stated) | 2.8µM* | ? | -2 | 4% | ?
O=C(C[n+]1ccccc1Br)c1ccc(-c2ccccc2)cc1 | . | -1% | . | . | -1
CC(C)CCN1C(=O)c2cccc3c(N)ccc(c23)C1=O | ? | ? | -12 | . | 89*
Cn1c(NCCc2ccccc2)cc(=O)n(C)c1=O | -1% | 1% | 19 | 7% | -2
Cc1ccc(-n2ncc(C(=O)N3CCCCC3)c2C2CCN(C(=O)OC(C)(C)C)CC2)c(C)c1 | 2% | -5% | 13 | . | 0
Nc1ccc(/C=C/c2ccnc3ccccc23)c(N)c1 | . | -11% | . | . | 6
Cc1ccc(-c2nc(C=Nc3ccc(O)cc3)c(O)o2)cc1 | 25µM* | ? | -19 | 4% | 0
c1ccc2c(-c3nc4ccccc4[nH]3)cccc2c1 | 0% | 6.3µM* | -12 | . | -1
CC(C)(C)n1ncc2c(=O)n(Cc3cccc(OC(F)F)c3)cnc21 | . | 2% | 31 | . | 2
Cc1cc(Br)ccc1SCC(=O)OC/C(O)=C(\C#N)c1nc2ccccc2[nH]1 | 25µM* | -6% | 5 | -7% | -1
CN1C2CCC1/C(=C\c1ccc(F)cc1)C(=O)/C2=C/c1ccc(F)cc1 | ? | -21% | 6 | 0% | 2
Cc1cc(NC(=O)Nc2nnc(N(C)Cc3ccccc3)s2)ccc1Br | ? | 13µM* | -12 | . | 5
Brc1cccc(-c2nc3c4ccccc4ccn3c2Cc2ccccc2)c1 | . | -2% | . | . | 1
Clc1ccc(-c2nnc(-c3cccc4ccccc34)o2)cc1Cl | 5% | 1% | -18 | 16µM* | 0
Cc1ccc2c(/C=C/c3c[nH]c4ccccc34)ccnc2c1C | . | 11µM* | . | . | 12
CCOC(=O)C1=C(O)c2ccccc2C(=O)/C1=C\c1ccc(CC)cc1 | 22µM* | ? | 0 | ? | 0
CCOC(=O)c1c(NC(=O)c2cc(-c3cccc(Cl)c3)on2)sc(C(C)=O)c1C | -2% | -2% | 15 | . | 0
SMILES | Vif-A3F inh | Vif-A3G inh | TRPML1 inh | AT treatment | TRPML1 ag
CCOc1cc(/C=C/C(=O)c2ccc(OC)c(CN3CCOCC3)c2)cc(Br)c1O | 25µM* | ? | -25 | 11% | 14
CC(=O)c1ccc(S(=O)(=O)N2CCn3cccc3C2c2ccccc2F)cc1 (configuration not stated) | 2% | 2% | 31 | . | 4
Cn1c(/C(C#N)=C/c2ccc(O)cc2)nc2ccccc21 | 3% | 1% | . | -15% | .
C=CCN1C(=O)c2ccc(C(=O)N(CC(C)C)c3c(N)n(CCCC)c(=O)[nH]c3=O)cc2C1=O | ? | 7.9µM* | 9 | 2% | 0
Cn1c(-c2ccc(S(=O)(=O)N3CCCC3)cc2)csc1=Nc1ccc(Cl)c(Cl)c1 | 0% | 5% | 0 | . | 0
N#Cc1c(C(F)(F)F)cc(-c2cccs2)nc1SCC(=O)Nc1cccc(C(F)(F)F)c1 | 10µM* | ? | -13 | . | 7
Cc1cc(C(C)(C)C)oc1C(=O)N(CC(=O)NC1CCCC1)Cc1ccccc1Cl | 0% | 2% | 14 | -2% | 5
CC(C)(C)OC(=O)NCCCCCNC(=O)c1[nH]cnc1C(=O)N[C@@H](CCCCNC(=O)OC(C)(C)C)C(=O)OC(C)(C)C | 1% | -6% | -4 | -7% | 0
O=c1oc2c(CN3CCCCCC3)c(O)ccc2cc1-c1nc2ccccc2[nH]1 | . | . | . | 16µM* | .
O=C(Nc1ncc2c(n1)CC(c1cccc(Cl)c1)CC2=O)c1ccco1 (configuration not stated) | -8% | -6% | -21 | 13µM* | 0
Nc1c(C(=O)N/N=C/c2cccnc2)oc2nc(-c3ccccc3)cc(-c3ccco3)c12 | 10µM* | -13% | 7 | -12% | 1
Cc1ccc(C)c(NC(=O)CSc2ncc3c(n2)-c2ccc(Cl)cc2N(C)S3(=O)=O)c1 | ? | -1% | -4 | . | -1
CCOc1cc(-c2c(C#N)c(N)nc3c2CCc2ccccc2-3)ccc1O | 0% | -13% | -15 | 0% | 2
O=C(C[n+]1ccccc1Cl)c1ccc(F)cc1 | . | 3% | . | . | 0
N#C/C(=C\N1CCN(Cc2ccc3c(c2)OCO3)CC1)c1nc2ccccc2s1 | 28µM* | ? | -2 | 4% | 6
CN(C)S(=O)(=O)c1ccc2c(c1)N(CC(=O)N1CCN(c3cccc(Cl)c3)CC1)CCS2 | 3% | 0% | 17 | . | 2
COc1ccc(C2Nc3cccc4cccc(c34)N2)cc1 | -3% | 1% | 10 | 9% | 2
O=C1c2ccccc2-c2onc3ccc(NCc4ccco4)c1c23 | ? | -6% | -15 | 22µM* | 21
C1=C(c2ccc(-c3ccccc3)cc2)Nc2ncnn2C1c1ccco1 (configuration not stated) | ? | 10% | 2 | 1% | 69*
CC(C)(C)n1nnnc1C(c1ccccc1F)N(Cc1ccco1)CC1CCCO1 (configuration not stated) | 2% | 0% | 3 | -5% | 66*
CCc1nn(CC(=O)Nc2c(C)cccc2C)c(=O)c2cc3sccc3n12 | 4% | 3% | 17 | . | 0
COc1ccc2c(C)cc(SCC(=O)N(C)C3CCS(=O)(=O)C3)nc2c1 (configuration not stated) | 11µM* | ? | 36 | 2% | 1
Cc1cc2c(s1)c1cnn(CC(=O)N3CCOCC3)c(=O)c1n2C | . | 0% | . | . | 0
CCOc1cc(C2c3c(-c4ccccc4O)n[nH]c3C(=O)N2CCc2ccccc2)ccc1O (configuration not stated) | -3% | -9% | -18 | . | 3
Cc1ccc(C(C)C)c(OCCCN(C)Cc2ccccc2)c1 | -6% | -4% | -20 | 35µM* | 0

Screening results from PubChem BioAssay.
